# From PubChem BioAssay
# Values joined by “and” are separate entries in the source; they are usually repeats but may differ in a detail not shown here. Equal entries are not always repeated. For some assays here: Entries with a potency or affinity are not part of this list. Some structures have more than one record in an assay (separate samples or runs), and their calls can disagree. Active and inactive are the calls of the source. Unless noted, the rule behind the calls is not given here.
# Assays:
# [1] = compounds altering viability of human ES cells (AID 493140); conditions: human embryonic stem cell survival screen; stronger effect = higher value;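 note: cells exposed to compounds for four days before counting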
# [2] = signal quenchers or enhancers, Cy5 substrate/SSB – biochemical, NIH Clinical Collection, E. coli SSB, artefact control for HCV NS3 helicase inhibitor project (AID 743268); conditions: Cy5-oligo bound E. coli SSB, fluorescence interference
# [3] = test system: Hepatitis C virus NS3 helicase; experiment: blockers of NS3h binding to DNA – biochemical, fluorescence polarization, NIH Clinical Collection, primary screen (AID 743270); conditions: NS3 helicase binding to Cy5-dT15 DNA, stronger effect = higher value, concentration not given here
# [4] = molecular target: Single-stranded DNA-binding protein (Escherichia coli (strain K12)) (UniProt P0AGE0); experiment: SSB-ssDNA binding inhibitors – biochemical, fluorescence polarization, NIH Clinical Collection, counter-screen for HCV NS3 helicase inhibitor project (AID 743271; in the data active = inhibition above about 28%); conditions: E. coli SSB-DNA binding, stronger effect = higher value, concentration not given here
# [5] = compounds distorting NS3 helicase fluorescence signal – biochemical, NIH Clinical Collection, artefact control for HCV NS3 helicase inhibitor project (AID 743272); conditions: fluorescence interference counterscreen, HCV NS3 helicase assay; stronger effect = lower value;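 note: HCV NS3 helicase with a Cy5 labelled single stranded DNA probe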
# [6] = modulation of C. elegans fzo-1 (AID 1259413);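 note: fzo-1 mutant C. elegans worms in liquid wells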; conditions: C. elegans fzo-1 modulator screen, mean read-out; stronger effect = higher value
# [7] = blockers of cellular phospholipid synthesis – cell-based, LOPAC library, screen 4, primary screen (AID 1347384); conditions: animal cells, phospholipid biosynthesis inhibition screen; at 10 µM
# [8] = galactose survival enhancers in mitochondrial complex I cybrids – cell-based, galactose medium, ATP luminescence, primary screen (AID 1645843;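 active = z-score of at least 1.8 in each of two replicates, scored against plate mean and spread of sample wells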;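 note: positive z means more ATP and so rescue of galactose-driven cybrid death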); conditions: complex I mutant cybrid cells, 72 h, stronger effect = higher value
# [9] = blockers of polyQ-driven CASP3 activation – cell-based (AID 1583); conditions: polyglutamine-induced caspase-3 activation, cell assay; stronger effect = higher value;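 tested at 10 µM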
# [10] = yeast 75Q aggregation reduction – 75Q-TubU reporter (AID 1593); conditions: Yeast 75Q polyglutamine aggregation reporter
# [11] = restoration of touch response, mutant HTT neurons – whole organism, C. elegans mechanosensory neurons, N-terminal huntingtin (AID 1599); conditions: C. elegans polyQ-huntingtin mechanosensory neurons, stronger effect = higher value
# [12] = blockers of cytochrome c efflux from mitochondria – biochemical, purified mitochondria (AID 1603); conditions: stronger effect = lower value;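 note: mouse liver mitochondria challenged with calcium chloride; signal normalized to the plate average as 100%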
# [13] = polyglutamine aggregate formation blockers (AID 1604); conditions: polyglutamine-induced protein aggregation inhibition assay; stronger effect = higher value; tested at 2.5 µM
# [14] = glutamate transport activators, MN-1 cells, MN-1 cell line (AID 1612); conditions: MN-1 motor neuron cells, stronger effect = higher value;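 note: tested at 1 µM final; 0% = mean of DMSO vehicle wells on each plate; positive means more glutamate uptake than control and negative means less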
# [15] = 75Q-TubH aggregate inhibition, S. cerevisiae, yeast (AID 1616); conditions: S. cerevisiae 75Q-TubH polyglutamine aggregation suppression; stronger effect = higher value
# [16] = P. berghei load reduction in hepatocytes – cell-based, HepG2, luciferase luminescence, HepG2 viability, primary screen (AID 624349; in the data active = parasite load remaining mostly below about 12%, no sharp cut-off; inactive = mostly above about 10%;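 note: 100% = mean of DMSO negative control wells on the same plate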); conditions: P. berghei liver stage in HepG2, luciferase luminescence, concentration not given here; parasite load remaining: stronger effect = lower value; viability: measured here: HepG2 viability without parasites
# F380Y/beta1 = experiment: BK channel mutant inhibitors and activators – cell-based, U2OS BacMam, thallium flux, beta subunits, selectivity assay, profiling panel (AID 1259406;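 active = thallium flux through the channel raised or lowered by more than 3 SD from vehicle-only wells, actives on both sides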;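 note: initial slope of Thallos dye fluorescence rise after thallium is added; log ratio against the mean of 0.3% DMSO vehicle wells on the same plate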); conditions: U2OS BacMam BK variants, at 30 µM
# F380Y/beta4 = experiment: as above; conditions: U2OS BacMam BK variants, at 30 µM
# R275C/beta4 = experiment: as above; conditions: U2OS BacMam BK variants, at 30 µM
# R275C/Slo1WT/beta2 = experiment: as above; conditions: U2OS BacMam BK variants, at 30 µM
compound,measurement,setting,value
CCN(CC)C(=S)SSC(=S)N(CC)CC,survival,[1],16.9 (inactive)
same,fluorescence ratio,[2],0.98 (inactive)
same,inhibition,[3],-1.19% (inactive)
same,inhibition,[4],-1.64% (inactive)
same,fluorescence ratio,[5],0.99 (inactive)
same,mean signal,[6],249 (inactive)
same,outcome,[7],inactive
same,z-score,[8],-1.35 (inactive) and -1.44 (inactive) and -2.44 (inactive)
COc1cc2nc(N3CCN(C(=O)c4ccco4)CC3)nc(N)c2cc1OC,inhibition,[9],16.5%
same,score,[10],1.21
same,rescue above control,[11],-0.41
same,cytochrome c release ratio,[12],1.07
same,inhibition of aggregation,[13],70.4%
same,glutamate uptake change,[14],-22.2%
same,aggregation suppression score,[15],1.01
same,survival,[1],0.667 (inactive)
same,mean signal,[6],236 (inactive)
same,outcome,[7],inactive
NC(N)=NC(=O)c1nc(Cl)c(N)nc1N,inhibition,[9],17.4%
same,score,[10],0.64
same,rescue above control,[11],-10.9
same,cytochrome c release ratio,[12],1.1
same,inhibition of aggregation,[13],27.6%
same,glutamate uptake change,[14],-1.52%
same,aggregation suppression score,[15],1.02
same,survival,[1],8.17 (inactive)
same,fluorescence ratio,[2],0.95 (inactive)
same,inhibition,[3],6.73% (inactive)
same,inhibition,[4],13.8% (inactive)
same,fluorescence ratio,[5],0.9 (inactive)
same,mean signal,[6],212 (inactive)
same,outcome,[7],inactive
CN(C)CCN(Cc1ccccc1)c1ccccn1,inhibition,[9],16.8%
same,score,[10],1.31
same,rescue above control,[11],2.67
same,cytochrome c release ratio,[12],1.13
same,inhibition of aggregation,[13],79.6%
same,glutamate uptake change,[14],-25.1%
same,aggregation suppression score,[15],1.09
same,parasite load remaining,[16],50.9% (inactive) and 109% (inactive)
same,viability,[16],82.5% and 67.3%
same,fluorescence ratio,[2],1.01 (inactive)
same,inhibition,[3],0.4% (inactive)
same,inhibition,[4],-0.87% (inactive)
same,fluorescence ratio,[5],0.93 (inactive)
same,mean signal,[6],272 (inactive)
same,z-score,[8],0.73 (inactive)
CC(=O)OCC(=O)[C@@]1(O)CC[C@H]2[C@@H]3CCC4=CC(=O)C=C[C@]4(C)[C@H]3[C@@H](O)C[C@@]21C,parasite load remaining,[16],83.8% (inactive)
same,viability,[16],90.8%
same,fluorescence ratio,[2],0.95 (inactive)
same,inhibition,[3],-5% (inactive)
same,inhibition,[4],-0.48% (inactive)
same,fluorescence ratio,[5],0.91 (inactive)
same,z-score,[8],0.085 (inactive)
same,log fold change Tl+ flux,F380Y/beta1,0.0202 (inactive)
same,log fold change Tl+ flux,F380Y/beta4,0.0608 (inactive)
same,log fold change Tl+ flux,R275C/beta4,0.0243 (inactive)
same,log fold change Tl+ flux,R275C/Slo1WT/beta2,0.0458 (inactive)
C[C@@H](O)[C@H]1C(=O)N2C(C(=O)O)=C(S[C@@H]3CN[C@H](C(=O)N(C)C)C3)[C@H](C)[C@H]12,survival,[1],4.17 (inactive)
same,parasite load remaining,[16],81% (inactive) and 101% (inactive) and 24.6% (inactive)
same,viability,[16],74.6% and 72.6% and 92%
same,fluorescence ratio,[2],1.04 (inactive)
same,inhibition,[3],2.77% (inactive)
same,inhibition,[4],-0.87% (inactive)
same,fluorescence ratio,[5],0.99 (inactive)
same,mean signal,[6],272 (inactive)
same,z-score,[8],1.23 (inactive)
same,log fold change Tl+ flux,F380Y/beta1,0.00288 (inactive)
same,log fold change Tl+ flux,F380Y/beta4,-0.00589 (inactive)
same,log fold change Tl+ flux,R275C/beta4,0.0148 (inactive)
same,log fold change Tl+ flux,R275C/Slo1WT/beta2,-0.00332 (inactive)
CC(=O)OCC(=O)[C@@]1(O)CC[C@H]2[C@@H]3CCC4=CC(=O)CC[C@]4(C)[C@H]3C(=O)C[C@@]21C,parasite load remaining,[16],71.9% (inactive)
same,viability,[16],95.8%
same,fluorescence ratio,[2],1.07 (inactive)
same,inhibition,[3],-0.45% (inactive)
same,inhibition,[4],-0.48% (inactive)
same,fluorescence ratio,[5],1.01 (inactive)
same,outcome,[7],inactive
same,z-score,[8],0.82 (inactive) and 2.46 (active)
same,log fold change Tl+ flux,F380Y/beta1,0.0066 (inactive)
same,log fold change Tl+ flux,F380Y/beta4,-0.0455 (inactive)
same,log fold change Tl+ flux,R275C/beta4,-0.00976 (inactive)
same,log fold change Tl+ flux,R275C/Slo1WT/beta2,0.0162 (inactive)
O=C(c1ccccc1)c1ccc2n1CCC2C(=O)O (stereo not drawn),inhibition,[9],1.05%
same,score,[10],1.22
same,rescue above control,[11],-3.9
same,cytochrome c release ratio,[12],1.43
same,inhibition of aggregation,[13],60.8%
same,glutamate uptake change,[14],14.7%
same,aggregation suppression score,[15],1.2
same,survival,[1],2.17 (inactive)
same,fluorescence ratio,[2],1.01 (inactive)
same,inhibition,[3],-2.77% (inactive)
same,inhibition,[4],-7.8% (inactive)
same,fluorescence ratio,[5],0.99 (inactive)
same,mean signal,[6],231 (inactive)
same,outcome,[7],inactive
same,z-score,[8],0.335 (inactive) and 1.09 (inactive) and 0.445 (inactive)
CCCCc1oc2ccccc2c1C(=O)c1cc(I)c(OCCN(CC)CC)c(I)c1,inhibition,[9],18.6%
same,score,[10],-1.49
same,rescue above control,[11],0.17
same,cytochrome c release ratio,[12],0.79
same,inhibition of aggregation,[13],28.8%
same,glutamate uptake change,[14],11.2%
same,aggregation suppression score,[15],-0.303
same,survival,[1],3.5 (inactive)
same,fluorescence ratio,[2],0.96 (inactive)
same,inhibition,[3],-1.97% (inactive)
same,inhibition,[4],1.97% (inactive)
same,fluorescence ratio,[5],0.95 (inactive)
same,mean signal,[6],244 (inactive)
same,outcome,[7],inactive
same,z-score,[8],-1.52 (inactive) and -1.44 (inactive) and -1.87 (inactive)
